PubChem BioAssay
Active and inactive are the calls of the source. Unless noted, the rule behind the calls is not given here.

Columns and labels:
[1] = system: XIP peptide (Xip251-270) binding; test: small-molecule binders of XIP peptide, primary screen, biochemical, small-molecule microarray, fluorescence 635/667 nm, 0.1 µg/mL protein (AID 1182); conditions: fluorescent protein binding, 635 nm, higher = more signal, called active from +8 up or from −8 down
XIP peptide (Xip251-270) = test: small-molecule binders of XIP peptide, primary screen, biochemical, small-molecule microarray, fluorescence 635/667 nm, 0.5 µg/mL protein (AID 1183); conditions: small-molecule microarray binding, fluorescence 635 nm; higher = more signal
[2] = Plasmodium falciparum growth inhibition, primary screen, strain 3D7, DAPI fluorescence, 100 nL (AID 1184);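 note: parasites grown inside human red blood cells in medium with human serum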; conditions: P. falciparum 3D7 growth, 3 d, higher = more signal
[3] = target: Homeobox protein Hox-A13 (Mus musculus) (UniProt Q62424); test: inhibitors of HoxA13-DNA binding, primary screen, biochemical, fluorescence polarization, labeled oligonucleotide (AID 1185); conditions: 15 min, higher = more signal, called active from +8 up or from −8 down
Homeobox protein Hox-A13 (Mus musculus), sequence (Q62424 whole entry, looked up): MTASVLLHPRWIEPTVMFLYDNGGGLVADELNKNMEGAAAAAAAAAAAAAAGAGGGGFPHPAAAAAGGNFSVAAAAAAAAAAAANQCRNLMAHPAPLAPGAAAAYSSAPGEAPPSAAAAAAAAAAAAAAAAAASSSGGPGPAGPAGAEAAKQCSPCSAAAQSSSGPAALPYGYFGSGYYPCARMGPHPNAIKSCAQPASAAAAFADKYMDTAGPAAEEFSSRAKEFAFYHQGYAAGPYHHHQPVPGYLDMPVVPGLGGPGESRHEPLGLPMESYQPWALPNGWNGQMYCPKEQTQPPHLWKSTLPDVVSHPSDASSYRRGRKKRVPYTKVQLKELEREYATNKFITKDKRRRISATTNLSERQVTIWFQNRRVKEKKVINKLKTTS

[4] = inhibitors of hydroxyurea-induced Chk1 phosphorylation, primary screen, imaging, HeLa, phospho-Chk1 antibody, percent positive cells (AID 1186); conditions: hydroxyurea-induced phospho-Chk1 immunofluorescence imaging, higher = more signal
[5] = inhibitors of hydroxyurea-induced Chk1 phosphorylation, primary screen, imaging, HeLa, phospho-Chk1 nuclear intensity (AID 1187); conditions: hydroxyurea-induced phospho-Chk1 immunofluorescence imaging, higher = more signal

Compound	composite z-score [1]	composite z-score (XIP peptide (Xip251-270))	z-score [2]	z-score [3]	z-score [4]	z-score [5]
COC(=O)c1c(CC[C@@H](CO)NC(=O)N2CCC[C@H]2Cn2cc(Cc3ccccc3)nn2)oc(C(C)=O)c1C(=O)OC	2.25 (inactive)	0.889	-0.547	-3.88 (inactive)	-0.358 (inactive)	-0.522 (inactive)
CCOC(=O)C[C@H]1[C@H](OC(=O)c2ccccc2-c2ccccc2)[C@@H](NC(=O)C2CCCCC2)c2cc(OCCCO)ccc2N1C(=O)Cc1ccc(OC)cc1	0.0141 (inactive)	0.333	0.273	-3.62 (inactive)	-0.0021 (inactive)	0.223 (inactive)
O=C1C2C=CC(C(O)c3ccccc3)N(Nc3ccccc3F)C2C(=O)N1c1ccccc1 (configuration not stated)	1.07 (inactive)	0.726	0.199	-3.79 (inactive)	0.237 (inactive)	0.0511 (inactive)
O=C1c2ccccc2[C@](Cc2ccccc2I)(C(=O)NCC(F)(F)F)[C@H](c2ccc(CO)cc2)N1C1CCCCC1	0.759 (inactive)	0.841	-1.14	-3.97 (inactive)	-0.68 (inactive)	-0.11 (inactive)
CC(C)C[C@@H]1NC(=O)[C@@H]2C[C@H](C(=O)NCCCCCN)[C@H](c3ccc(O)cc3)N2C1=O	0.0938 (inactive)	0.725	0.179	-1.88 (inactive)	-0.223 (inactive)	0.0212 (inactive)
COC(=O)[C@@]1(Cc2ccc(OC)cc2)[C@H]2c3cc(C(=O)N4CCCC4)n(Cc4cccc5ccccc45)c3C[C@H]2CN1C(=O)c1ccccc1	0.0014 (inactive)	0.658	-1.58	-1.44 (inactive)	-0.491 (inactive)	-0.684 (inactive)
[N-]=[N+]=NCc1ccccc1[C@H]1OC(c2ccc(OCCCO)cc2)=N[C@@]1(CCS(=O)(=O)c1ccccc1)C(=O)N1CCCCC1	0.447 (inactive)	0.757	-2.46	-3.76 (inactive)	-0.0013 (inactive)	-0.0087 (inactive)
CC(C)N1C(=O)C[C@@](C(=O)NCCCN(C)C)(c2ccc([N+](=O)[O-])cc2)[C@H]1c1ccc(CO)cc1	-0.324 (inactive)	0.51	0.0784	-2.62 (inactive)	0.414 (inactive)	0.273 (inactive)
O=C(NCC(F)(F)F)[C@@H]1c2ccccc2C(=O)N(Cc2cc(F)cc(C(F)(F)F)c2)[C@H]1c1ccc(CO)cc1	0.0811 (inactive)	0.663	-1.25	-2.64 (inactive)	-0.0626 (inactive)	-0.205 (inactive)
COC(=O)[C@@]1(Cc2ccc(F)cc2)[C@H]2c3cc(C(=O)N4CCCC4)n(CCc4ccc(O)c(O)c4)c3C[C@H]2CN1C(=O)c1ccccc1	1.19 (inactive)	-0.892	-1.47	-4.67 (inactive)	0.333 (inactive)	0.303 (inactive)
C=CC[C@]1(C(=O)NCCN2CCOCC2)N=C(c2ccc(OCCCO)cc2)O[C@H]1c1ccccc1CN=[N+]=[N-]	0.882 (inactive)	0.887	-2.29	-4.74 (inactive)	-0.005 (inactive)	0.23 (inactive)
COc1ccc(-c2nc(-c3ccccc3)c3c(c2C)CO[Si]3(C(C)C)C(C)C)cn1	-0.447 (inactive)	-0.447	0.193	-3.37 (inactive)	0.0411 (inactive)	0.126 (inactive)
CCOC(=O)c1ccc(NC(=O)O[C@H]2[C@H](OC(=O)Nc3ccc4c(c3)OCO4)[C@H](OC(=O)Nc3ccc4c(c3)OCO4)[C@@H](OC)O[C@@H]2CO)cc1	1.4 (inactive)	0.863	-2.28	-6.83 (inactive)	-0.306 (inactive)	0.101 (inactive)
C[N+](C)(C)CCCCCCNC(=O)[C@H]1C[C@H]2C(=O)NCC(=O)N2[C@H]1c1ccc(O)cc1	0.537 (inactive)	0.815	0.089	-2.39 (inactive)	-0.458 (inactive)	-0.132 (inactive)
COCCOC(=O)N1C(=O)[C@@]2(c3cc(C#CC4=CCCCC4)ccc31)[C@H](c1ccc(OCCO)cc1)N1[C@H](c3ccccc3)[C@H](c3ccccc3)OC(=O)[C@H]1[C@@H]2C(=O)NC[C@H](O)c1ccccc1	0.575 (inactive)	0.622	-2.1	1.86 (inactive)	0.107 (inactive)	0.576 (inactive)
CC=CC(O)C1C=CC2C(=O)N(c3ccccc3)C(=O)C2N1Nc1ccccc1F (configuration not stated)	0.147 (inactive)	0.744	-0.48	-3.7 (inactive)	0.0921 (inactive)	-0.305 (inactive)
CN(C)CCCCNC(=O)[C@@H]1C[C@@H]2C(=O)N[C@@H](Cc3ccccc3)C(=O)N2[C@@H]1c1cccc(OCCO)c1	0.096 (inactive)	0.762	0.0546	-3.94 (inactive)	-1.08 (inactive)	-0.295 (inactive)
COc1ccc([Si](C)(C)[C@H]2[C@H](CCO)O[C@@]3(C(=O)N(Cc4cccc(N5C(=O)COc6ccccc65)c4)c4ccccc43)[C@@H]2C)cc1	0.595 (inactive)	0.649	-2.8	-1.2 (inactive)	-0.327 (inactive)	0.208 (inactive)
O=C1N(Cc2ccccc2)Cc2ccccc2[C@@H]2OC(c3ccc(OCCCO)cc3)=N[C@]12CCS(=O)(=O)c1ccccc1	0.0667 (inactive)	0.736	-2.17	0.722 (inactive)	-0.0608 (inactive)	0.268 (inactive)
CN1C(=O)C2C=CC(C(O)c3ccc(F)cc3)N(Nc3ccccc3)C2C1=O (configuration not stated)	0.477 (inactive)	0.466	-0.102	-2.9 (inactive)	0.264 (inactive)	-0.232 (inactive)
COc1cccc(/C=C/C=O)c1	0.421 (inactive)	-0.453	1.1	-0.396 (inactive)	0.36 (inactive)	0.769 (inactive)
COC(=O)[C@@]1(Cc2ccccc2)[C@@H]2C(=CC(=O)[C@H]2CC(=O)C(=O)N(C)C)CN1C(=O)c1ccccc1	0.0477 (inactive)	0.345	-0.99	-3.77 (inactive)	0.0041 (inactive)	0.253 (inactive)
C=C(COC)/C(=C/C[C@H](OC(C)=O)c1ccc(OCCO)cc1)c1cc(C(=O)OC)ccc1OC	0.192 (inactive)	0.731	-2.95	-4.11 (inactive)	-0.285 (inactive)	0.98 (inactive)
C=C(/C(=C/C[C@@H](OC(C)=O)c1cccc(OCCO)c1)c1cc(C(=O)OC)ccc1OC)C(C)C	-0.139 (inactive)	0.567	-3.06	-5.59 (inactive)	-0.541 (inactive)	-0.42 (inactive)
C=CCOC(=O)[C@H]1[C@@H]2C(=O)O[C@@H](c3ccccc3)[C@@H](c3ccccc3)N2[C@@H](c2ccc(OCCOC(=O)[C@H]3C[C@H]4C(=O)N[C@@H](CC(C)C)C(=O)N4[C@H]3c3cccc(OCCO)c3)cc2)[C@]12C(=O)Nc1ccc(I)cc12	0.124 (inactive)	0.694	-1.79	0.344 (inactive)	-0.592 (inactive)	-1.19 (inactive)
CCCCC=C[C@@H](NC(=O)c1ccc(-c2ccccc2)cc1)c1ccccc1	-0.464 (inactive)	-0.102	0.067	-3.89 (inactive)	-0.85 (inactive)	-1.37 (inactive)
CCCCCCc1nc(C2CC2)cc2c1[Si](C(C)C)(C(C)C)O[C@H]2c1ccccc1	0.263 (inactive)	0.421	-0.358	-1.54 (inactive)	-0.507 (inactive)	-0.465 (inactive)
